Shown are actives, neighbours in structure and some others; about 13% of the full set was active somewhere.
HCV inhibitor – blocks hepatitis C virus; Huh7.5.1 HCVcc-Cre infection, luciferase reporter, 44 h; Potency, µM (series often up to 41.8 µM), for the others: at the top dose activity change, negative = inhibition, most hits filed as inhibitors; 340,000 compounds, 3.4% hits; AID 651820; active means well fitted inhibition curve with a large enough effect; inconclusive means small, poorly fitted or top-dose-only effect, or another doubt; inactive means no such curve, though single readings can be large or run the other way; further: potency means the concentration at half of the fitted maximal effect; on the % scale 0 is the no-effect control and ±100 the full control effect
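Infectious HCV cell culture screen: compound-treated cells (1,000/well, pre-plated 4 h) are infected with HCVcc-Cre at roughly 0.5 moi and grown 44 h. Infection is quantified by luciferase signal after 15 min substrate incubation at room temperature.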
Shiga inhibitor – blocks Shiga toxin action in Vero cells. Vero cells, Shiga toxin protein synthesis inhibition reporter. inhibition, % at 38.7 µM. 290,000 compounds, 9.2% hits; in the data active means inhibition mostly above about 28%, no sharp cut-off; inactive means mostly below about 43%; further: 0% is about no effect
Cycloheximide cs – counter-screen for Shiga toxin inhibitors: cycloheximide protein synthesis inhibition; cell reporter, cycloheximide protein synthesis inhibition counterscreen; max response, %; 300,000 compounds, 12% hits; AID 2314; in the data active means max response mostly above about 13%, no sharp cut-off; inactive means mostly below about 14%; further: read at 38.3 µM for the half of the compounds with a filed dose; 0% is about no effect
Marburg entry inh – blocks Marburg virus binding to or entry into cells; Marburg virus pseudotyped entry inhibition, cell reporter; Potency, µM (doses to about 37.8 µM), for the others: at the top dose activity change, negative = inhibition, hits mostly inhibitors; 300,000 compounds, 1.8% hits; AID 540276; calls by dose curve; tested in HEK293 cells; further: potency means the concentration at half of the fitted maximal effect; on the % scale 0 is the no-effect control and ±100 the full control effect
LASV entry inh – inhibitors of Lassa virus binding or cell entry | Lassa virus pseudotype entry inhibition, cell reporter | Potency, µM (highest dose often 37.9 µM), for the others: at the top dose activity change, negative = inhibition, actives largely listed as inhibitors | 300,000 compounds, 1.2% hits | AID 540256; calls by dose curve; tested in HEK293 cells; further: potency means the concentration at half of the fitted maximal effect; on the % scale 0 is the no-effect control and ±100 the full control effect; nearly all actives have a fitted effect of over 50% in size
FMDV antiviral – foot and mouth disease virus antiviral activity | 410,000 compounds, 1.2% hits | FMDV antiviral cell-based qHTS | AID 1159524 | Potency, µM (top dose mostly 57.9 µM), without a hit: top-dose activity change, negative = inhibition, actives largely listed as inhibitors; calls by dose curve; tested in HEK293T cells; further: read-out not given here; potency means the concentration at half of the fitted maximal effect; on the % scale 0 is the no-effect control and ±100 the full control effect; nearly all actives have a fitted effect of over 45% in size
Numbers without * were called inactive; i = inactive; ? = inconclusive; nt = no result shown; ! = a repeat was not active; [ ] = remark or other dose.

SMILES	HCV inhibitor	Shiga inhibitor	Cycloheximide cs	Marburg entry inh	LASV entry inh	FMDV antiviral
CC1(C)CC(=O)C(C=Nc2ccc(O)c(N=CC3=C(O)CC(C)(C)CC3=O)c2)=C(O)C1	1.8%	14.8	0.8	?	?	7.3%
Cc1ccc(Nc2nc(-c3ccncc3)cs2)cc1	?	119.4*	47.4*	?	-11.1%	42.0%
CC(C)(C)c1cc(NCCCn2ccnc2)n2ncc(-c3ccc(Cl)cc3)c2n1	25.1µM*	86.6*	58.2*	?	?	6.2%
O=C(Nc1cccc(-c2nc3cccnc3s2)c1)c1cccnc1Cl	-24.5%	30.9*	17.6*	nt	nt	-10.0%
COc1cccc(NC(=O)CN(C)C(=O)c2ccccc2-c2nc3ccccc3s2)c1	-0.3%	nt	nt	7.08µM*	-19.4%	-12.7%
O=C(NC(=S)Nc1ccc(-c2ccc(CO)o2)cc1)c1cccs1	-10.1%	66.7*	46.1*	-1.6%[46.1 µM]	0.6%	24.7%
CCOC(=O)c1c(NC(=O)CN(CC)CC)sc2c1CCC2	?	-10.5	-1.9	-27.1%	-26.8%	nt
Cc1noc(C)c1CSCC(=O)OCc1nnc(-c2ccc([N+](=O)[O-])cc2)o1	-2.1%	nt	nt	10.6%	16.8%	-11.5%
CCCC(=O)Nc1ccc(NC(=S)NC(=O)c2cccs2)cc1	?	51.1*	22.0	-4.4%	11.1%	-2.2%
CCCN1C(=O)/C(=C/c2ccc(N3CCCC3)c(C)c2)NC1=S	?	50.2*	18.9*	?	?	-10.6%
CC(=O)c1cccc(NC(=S)N2CCN(S(=O)(=O)c3ccccc3)CC2)c1	nt	50.4	9.7*	7.8%	?	31.0%
COc1ccc2c(c1)C13CCCCC1C(C2)N(C)CC3 (configuration not stated)	nt	nt	nt	11.2µM*	?	nt
CC(NC(=O)Nc1cccc(F)c1)c1ccc2c(c1)OCO2 (configuration not stated)	?	-3.9	-1.4	nt	nt	-14.7%
CC1CCCCC1N1CCN(C(=O)c2cccc(F)c2)CC1 (configuration not stated)	12.2%	-4.6	6.1	13.3%[46.1 µM]	-0.4%	-19.0%
Cc1ccc(Cl)cc1NC(=O)CSc1nnc(C)n1-c1ccccc1	-3.5%	9.0	3.6	-1.5%	-17.0%	-28.8%
O=C(/C=C/c1ccccn1)c1cc(Cl)cc(Cl)c1O	12.6µM*	-5.1	0.8	nt	nt	-22.1%
CC(C)COc1ccc(-c2cc(C(=O)NN)[nH]n2)cc1	-1.3%	85.6	26.7*	4.5%	?	25.0%
COc1ccc(C(C(=O)NC2CCCC2)N(CCC(C)C)C(=O)CCC(=O)Nc2cc(C)on2)cc1 (configuration not stated)	-4.9%	-1.4	-2.2	?	?	4.6%
CC(=O)Cn1ncc(N(C)Cc2ccccc2)c(Cl)c1=O	6.4%	63.7*	47.8*	?	-9.8%[46.1 µM]	18.3%
O=C(NCc1ccccc1F)c1ccc2c(c1)OCCO2	1.3%	nt	22.8*	15.6%	-13.5%	43.1%
O=C(COc1ccc(Br)cc1)N1CCc2ccccc21	-0.4%	111.1*	26.7*	?	?	71.3%
N#Cc1nc(-c2cccc3ccccc23)oc1N1CCCCC1	0.0%	44.3	22.4*	?	10.6%	28.3%
COc1ccc(NC(=O)c2nn(C)c(C(=O)Nc3ccc(OC)cc3)c2[N+](=O)[O-])cc1	-2.2%	nt	-3.8	nt	nt	-6.3%
COc1cc(C=NNc2ncnc3c2cnn3Cc2ccccc2)ccc1O	nt	nt	nt	nt	7.91µM*	nt
CC(C)Sc1cc(N2CCOCC2)nc(-c2ccccc2)n1	12.6µM*	-9.4	-3.5	-24.4%	2.3%	?
SMILES	HCV inhibitor	Shiga inhibitor	Cycloheximide cs	Marburg entry inh	LASV entry inh	FMDV antiviral
Cc1ccc2ncccc2c1[N+](=O)[O-]	5.4%	-14.4	-1.6	5.3%[46.1 µM]	-5.4%	-12.3%
CC(=O)c1ccc(NC(=S)N2c3ccccc3CC2C)cc1 (configuration not stated)	-22.0%	18.0	22.8*	4.8%	-17.6%	-21.9%
O=C(c1ccccc1)C(CN1CCCCC1)c1ccccc1 (configuration not stated)	?	nt	nt	?	?	28.2µM*
C=CCNC(=S)Nc1sc2c(c1C(N)=O)CCCC2	?	55.9	14.7*	1.6%[46.1 µM]	0.4%	59.0%
COc1cc(/C=N/NC(=O)c2nc(-c3ccccc3)n(-c3ccccc3)n2)ccc1O	1.8%	-8.7	-2.2	35.8%	-9.8%	-17.4%
CNC(=O)C1CCN(C(=O)N2CC(C)Oc3ccc(C)cc32)CC1 (configuration not stated)	nt	nt	nt	nt	-12.7%[46.1 µM]	-19.9%
Oc1cccc(Nc2nc(O)c(/C=C3\C=Nc4ccccc43)s2)c1	?	93.5*	51.6*	nt	nt	25.4%
Cn1nc(-c2ccc(C(=O)Nc3cccc(C(F)(F)F)c3)cc2)c2ccccc2c1=O	nt	nt	nt	?	3.6%[46.1 µM]	22.4µM*
CCOC(=O)c1c(C)[nH]c(C(=O)COC(=O)COc2ccc(OC)cc2)c1C	-1.5%	-14.6	-1.8	-17.0%	0.4%	-5.6%
CCc1nn(CC(=O)NCc2ccccc2)c(=O)c2cccn12	nt	nt	nt	?	11.2µM*	-6.1%
CN(CC(=O)NCCN1CCOCC1)S(=O)(=O)c1ccc(Cl)cc1	-4.1%	nt	nt	?	2.8%	-23.2%
Cc1nc(-c2ccc(NC(=O)C3CC3)cc2)cs1	2.0%	80.6*	22.7*	?	-7.3%[46.1 µM]	45.9%
CCOC(=O)c1ccc(-c2c(C)cc3oc(=O)cc(-c4ccccc4)c3c2C)cc1	?	i	31.6*	nt	nt	?
COCCN=c1scc(-c2ccc3c(c2)NC(=O)CO3)n1/N=C(\C)c1ccc(O)cc1	?	-2.6	-1.1	?	?	0.0%
Fc1cccc(Cc2noc(CN3CCN(C4CCc5ccccc5C4)CC3)n2)c1 (configuration not stated)	5.8%	4.1	-2.9	13.3%[46.1 µM]	9.4%	-29.0%
Cc1cc2ccccc2n1CCNC(=O)Cc1cccc2ccccc12	6.31µM*	3.3	0.8	nt	nt	-26.9%
O=C(C(=O)N1CCN(c2cccc(Cl)c2)CC1)N1CCCCC1	19.8%	-2.2	-2.3	-0.6%[46.1 µM]	6.0%	-5.0%
Cc1nnc(SCc2nc(-c3ccc(Cl)cc3)no2)n1-c1ccc(F)cc1	nt	nt	nt	?	0.5%[46.1 µM]	0.0%
O=C(NC1CCCc2ccccc21)c1ccc2c(c1)sc1nc(-c3ccc(F)cc3)cn12 (configuration not stated)	nt	nt	nt	nt	-0.4%[46.1 µM]	12.7%
CN(C)c1ccc(CNc2nc3ccccc3s2)cc1	nt	67.6*	34.5*	nt	nt	nt
COc1ccc(S(=O)(=O)Nc2ccccc2C(=O)Nc2nc(-c3ccc(F)cc3)cs2)cc1OC	?	3.9	1.1	?	11.2µM*	-16.2%
